Results with a measured potency or affinity are listed apart. The source made the active and inactive calls.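 The calls were made as follows: active = compounds lowering cell ATP signal with a fitted half-effect dose at most twice the top valid dose; inconclusive = flat curve with 30 to 70% signal loss, or bad fit; inactive = wrong direction, flat within 30%, or weaker than limit.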
Assay: HEK293 cell cytotoxicity, dose response, cytotoxicity control, cherry-picks, set 5 (AID 1053117);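 also: more negative means greater loss of ATP signal and more cytotoxicity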
Settings: HEK293T viability, CellTiter-Glo ATP luminescence, 72 h; series mostly up to 26 µM

Question: With Cc1cccc(NC(=O)c2ccc(C3SCC(=O)N3CCc3ccccc3)cc2)c1 (centres undefined) as the compound, how does the outcome read?
Answer: inactive

Question: Which outcome does the source give for COc1ccc(CCNC(=O)C2CCN(Cc3nc(-c4ccccc4F)oc3C)CC2)cc1OC here?
Answer: inactive

Question: For Cc1oc2ccc(O)cc2c1C(=O)c1ccc(Br)cc1, which outcome is on record?
Answer: inactive

Question: Which outcome does the source give for N#C[C@H]1[C@@H](c2ccccc2C2=CCCCC2)[C@@H](CO)N1S(=O)(=O)c1ccccc1 here?
Answer: inactive

Question: Which outcome does the source give for Cc1ccn2cc(-c3ccc(NC(=O)c4ccco4)cc3)nc2c1 here?
Answer: inactive

Question: Which outcome does the source give for COc1cccc(CNC(=O)CCc2nnc3ccc(NCCCN4CCCC4=O)nn23)c1 here?
Answer: inactive

Question: For COc1cccc(CN2CCN(C(=O)c3ccc(-c4ccccc4)cc3)CC2)c1OC, which outcome is on record?
Answer: inactive

Question: For COCC(C)n1c(SCc2nc(N)nc(Nc3ccccc3C)n2)nc2ccccc2c1=O (centres undefined), which outcome is on record?
Answer: inactive

Question: For Cc1ccc(-c2nc3ncccc3o2)cc1NC(=O)c1ccco1, which outcome is on record?
Answer: inactive

Question: With Cn1cnc(S(=O)(=O)N2CCN(c3ccccc3)CC2)c1 as the compound, how does the outcome read?
Answer: inactive

Question: Which outcome does the source give for Cc1ccc(S(=O)(=O)N2CC[C@H]3[C@H](CO)Nc4ccc(-c5cccc(C(=O)N(C)C)c5)cc4[C@H]32)cc1 here?
Answer: inactive

Question: Which outcome does the source give for C[C@H]1CN([C@@H](C)CO)C(=O)c2cc(-c3ccccc3)cnc2O[C@@H]1CN(C)Cc1ccccc1 here?
Answer: inactive

Question: For N#Cc1ccc(-c2ccc3c(c2)[C@@H]2[C@@H](CCN2S(=O)(=O)c2cccc(F)c2)[C@@H](CO)N3)cc1, which outcome is on record?
Answer: inactive

Question: For Cc1cc(C)n2ncc(C(=O)NCc3ccc(Cl)cc3)c2n1, which outcome is on record?
Answer: inactive

Question: With CCN1CCN(C(c2ccccc2)c2nnnn2Cc2ccccc2)CC1 (centres undefined) as the compound, how does the outcome read?
Answer: inactive

Question: For COc1ccc(-c2oc3ncnc(NCCCN4CCOCC4)c3c2-c2ccc(OC)cc2)cc1, which outcome is on record?
Answer: inactive

Question: Which outcome does the source give for O=C(c1cccnc1)N1C[C@H]2[C@@H](c3ccccc31)[C@@H](CO)N2CC1CCCC1 here?
Answer: inactive

Question: With C[C@@H]1CN([C@H](C)CO)C(=O)c2cc(-c3ccccc3)cnc2O[C@H]1CN(C)Cc1ccccc1 as the compound, how does the outcome read?
Answer: inactive

Question: Which outcome does the source give for CC(C)NC(=O)N(C)C[C@H]1Oc2ccc(NC(=O)CCN3CCOCC3)cc2C(=O)N([C@H](C)CO)C[C@@H]1C here?
Answer: inactive

Question: Which outcome does the source give for Cc1ccc(C(O)c2ncc(-c3cccc4ccccc34)[nH]2)cc1F (centres undefined) here?
Answer: inactive

Question: Which outcome does the source give for CO[C@@H]1CN(C)C(=O)c2cc(NC(=O)Nc3ccc(Cl)c(Cl)c3)ccc2OC[C@H](C)NC[C@@H]1C here?
Answer: inactive

Question: With COc1ccc(Cl)cc1NC(=O)CSc1nc(Nc2ccccc2)nc(N2CCOCC2)n1 as the compound, how does the outcome read?
Answer: inactive

Question: Which outcome does the source give for COC(=O)C[C@@H]1CC[C@@H]2[C@@H](COc3ccc(NC(=O)Cc4cccs4)cc3C(=O)N2C)O1 here?
Answer: inactive

Question: With O=C(CC1Nc2ccccc2NC1=O)Nc1ccc2c(c1)OCO2 (centres undefined) as the compound, how does the outcome read?
Answer: inactive

Question: Which outcome does the source give for c1ccc2[nH]c(SCc3cn4cccnc4n3)nc2c1 here?
Answer: inactive

Question: Which outcome does the source give for CC(NC(=O)CSc1ccc(S(=O)(=O)N2CCOCC2)cn1)c1ccc(Cl)cc1Cl (centres undefined) here?
Answer: inactive

Question: For COc1ccc(CN(C2CCCC2)S(=O)(=O)c2ccc(-n3cnnn3)cc2)cc1OC, which outcome is on record?
Answer: inactive

Question: For O=C(NCc1ccccc1)c1ccc(-c2cn[nH]c2)c2ccoc12, which outcome is on record?
Answer: inactive

Question: Which outcome does the source give for Cc1ccc(CS(=O)Cc2ccc(C(=O)NC3CCCC(C)C3C)o2)cc1 (centres undefined) here?
Answer: inactive

Question: With CC(=O)Nc1cccc(-c2ccnc3c2CC(C)(C(=O)Nc2cccc(C(F)(F)F)c2)O3)c1 (centres undefined) as the compound, how does the outcome read?
Answer: inactive

Question: For O=S(=O)(c1ccccc1F)N1CC[C@@H]2[C@H](CO)Nc3ccc(-c4cccc(F)c4)cc3[C@@H]21, which outcome is on record?
Answer: inactive

Question: For Nc1c(C(=O)NCc2ccco2)nnn1Cc1ccccc1, which outcome is on record?
Answer: inactive

Question: For O=C(Nc1ccccc1F)N1C[C@H]2[C@@H](c3ccccc31)[C@H](CO)N2C(=O)C1CC1, which outcome is on record?
Answer: inactive

Question: For CCc1ccc(NC(=O)CSc2nnc(-c3ccco3)o2)cc1, which outcome is on record?
Answer: inactive
